Laboratory results taken from ChEMBL document CHEMBL2218924, “A broad activity screen in support of a chemogenomic map for kinase signalling research and drug discovery” (Biochem J, 2013).

Tests used:
[1] = biological target: T1, Serine/threonine-protein kinase TBK1 (Homo sapiens) (UniProt Q9UHD2); conditions: at 10 µM
T1 sequence (whole entry): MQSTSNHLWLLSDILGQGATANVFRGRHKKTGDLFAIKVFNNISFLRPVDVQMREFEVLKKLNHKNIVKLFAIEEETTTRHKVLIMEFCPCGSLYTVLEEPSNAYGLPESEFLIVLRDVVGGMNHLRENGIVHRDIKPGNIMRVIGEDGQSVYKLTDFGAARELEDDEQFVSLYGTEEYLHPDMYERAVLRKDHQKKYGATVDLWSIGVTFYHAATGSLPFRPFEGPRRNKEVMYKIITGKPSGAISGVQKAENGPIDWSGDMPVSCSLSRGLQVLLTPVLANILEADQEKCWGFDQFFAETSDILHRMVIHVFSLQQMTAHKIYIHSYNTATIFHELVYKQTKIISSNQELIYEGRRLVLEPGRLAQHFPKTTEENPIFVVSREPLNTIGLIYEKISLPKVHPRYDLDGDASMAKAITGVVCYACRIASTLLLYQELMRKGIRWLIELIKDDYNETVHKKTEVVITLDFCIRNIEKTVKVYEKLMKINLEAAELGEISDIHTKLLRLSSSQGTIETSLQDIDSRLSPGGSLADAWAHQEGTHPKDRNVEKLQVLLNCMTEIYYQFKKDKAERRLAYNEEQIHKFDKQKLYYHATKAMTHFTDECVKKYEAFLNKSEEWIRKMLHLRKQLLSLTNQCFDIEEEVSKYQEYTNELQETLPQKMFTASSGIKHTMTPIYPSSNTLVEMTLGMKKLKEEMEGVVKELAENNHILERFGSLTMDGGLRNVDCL

[2] = biological target: T2, TGF-beta receptor type-1 (Homo sapiens) (UniProt P36897); conditions: at 1 µM
T2 sequence (whole entry): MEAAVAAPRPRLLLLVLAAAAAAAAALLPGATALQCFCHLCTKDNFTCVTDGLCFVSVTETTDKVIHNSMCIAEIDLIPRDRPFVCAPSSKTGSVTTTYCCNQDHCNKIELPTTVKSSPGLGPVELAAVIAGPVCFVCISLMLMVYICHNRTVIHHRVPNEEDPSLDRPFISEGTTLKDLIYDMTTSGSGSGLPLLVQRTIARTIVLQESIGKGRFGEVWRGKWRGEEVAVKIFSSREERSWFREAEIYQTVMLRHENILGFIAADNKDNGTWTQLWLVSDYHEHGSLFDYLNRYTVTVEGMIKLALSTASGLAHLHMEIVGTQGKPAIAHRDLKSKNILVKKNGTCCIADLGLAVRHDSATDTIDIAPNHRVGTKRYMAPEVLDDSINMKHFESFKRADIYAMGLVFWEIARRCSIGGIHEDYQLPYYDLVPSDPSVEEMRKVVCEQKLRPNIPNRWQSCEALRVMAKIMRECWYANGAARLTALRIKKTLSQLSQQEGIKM

[3] = biological target: T2, TGF-beta receptor type-1 (Homo sapiens); conditions: at 10 µM
[4] = biological target: Insulin-like growth factor 1 receptor (Homo sapiens) (UniProt P08069); conditions: at 1 µM
[5] = biological target: Insulin-like growth factor 1 receptor (Homo sapiens) (UniProt P08069); conditions: at 10 µM
[6] = biological target: T3, Inhibitor of nuclear factor kappa-B kinase subunit alpha (Homo sapiens) (UniProt O15111); conditions: at 1 µM
T3 sequence (whole entry): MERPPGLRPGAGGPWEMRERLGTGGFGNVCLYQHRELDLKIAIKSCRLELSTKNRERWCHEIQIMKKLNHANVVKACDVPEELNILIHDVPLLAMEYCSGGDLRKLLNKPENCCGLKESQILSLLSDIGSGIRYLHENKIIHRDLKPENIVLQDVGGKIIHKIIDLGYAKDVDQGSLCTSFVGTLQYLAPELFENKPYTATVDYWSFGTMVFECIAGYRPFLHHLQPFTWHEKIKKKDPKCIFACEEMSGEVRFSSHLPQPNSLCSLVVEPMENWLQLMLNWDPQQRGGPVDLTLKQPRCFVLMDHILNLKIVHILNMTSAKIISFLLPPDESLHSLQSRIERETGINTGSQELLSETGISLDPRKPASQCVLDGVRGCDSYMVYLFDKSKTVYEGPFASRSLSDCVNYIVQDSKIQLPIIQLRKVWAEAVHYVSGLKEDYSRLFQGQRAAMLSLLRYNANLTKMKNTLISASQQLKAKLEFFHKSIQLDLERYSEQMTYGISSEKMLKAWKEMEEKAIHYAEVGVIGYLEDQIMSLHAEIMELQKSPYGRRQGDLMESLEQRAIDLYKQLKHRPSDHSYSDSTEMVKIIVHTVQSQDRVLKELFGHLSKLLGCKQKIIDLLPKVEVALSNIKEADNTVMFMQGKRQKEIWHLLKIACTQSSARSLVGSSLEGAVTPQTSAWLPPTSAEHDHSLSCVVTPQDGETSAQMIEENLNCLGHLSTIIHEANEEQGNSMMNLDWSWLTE

[7] = biological target: T3, Inhibitor of nuclear factor kappa-B kinase subunit alpha (Homo sapiens); conditions: at 10 µM
[8] = biological target: T4, Inhibitor of nuclear factor kappa-B kinase subunit beta (Homo sapiens) (UniProt O14920); conditions: at 1 µM
T4 sequence (whole entry): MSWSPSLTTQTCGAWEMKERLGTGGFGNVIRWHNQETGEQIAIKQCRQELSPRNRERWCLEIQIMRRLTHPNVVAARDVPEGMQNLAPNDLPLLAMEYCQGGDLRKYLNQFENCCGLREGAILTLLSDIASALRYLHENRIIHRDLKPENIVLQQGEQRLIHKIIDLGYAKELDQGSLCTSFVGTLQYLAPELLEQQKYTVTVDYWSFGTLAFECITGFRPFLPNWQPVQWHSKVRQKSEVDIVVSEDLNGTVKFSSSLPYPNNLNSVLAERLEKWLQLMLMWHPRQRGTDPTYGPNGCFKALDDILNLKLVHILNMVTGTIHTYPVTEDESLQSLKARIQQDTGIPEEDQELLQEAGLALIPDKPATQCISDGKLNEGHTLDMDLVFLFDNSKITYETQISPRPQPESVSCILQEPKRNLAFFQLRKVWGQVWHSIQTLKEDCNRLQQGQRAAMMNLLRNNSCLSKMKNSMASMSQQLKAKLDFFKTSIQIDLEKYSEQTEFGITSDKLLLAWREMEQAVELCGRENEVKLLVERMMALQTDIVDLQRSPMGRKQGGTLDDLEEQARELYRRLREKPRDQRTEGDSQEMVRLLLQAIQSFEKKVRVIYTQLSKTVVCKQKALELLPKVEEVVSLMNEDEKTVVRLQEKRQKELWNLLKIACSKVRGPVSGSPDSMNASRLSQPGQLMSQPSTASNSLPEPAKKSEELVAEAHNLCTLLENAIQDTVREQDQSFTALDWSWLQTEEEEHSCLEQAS

[9] = biological target: T4, Inhibitor of nuclear factor kappa-B kinase subunit beta (Homo sapiens); conditions: at 10 µM
[10] = biological target: Insulin receptor (Homo sapiens) (UniProt P06213); conditions: at 1 µM
Sequence of Insulin receptor (Homo sapiens) (P06213 28-758 limits assumed): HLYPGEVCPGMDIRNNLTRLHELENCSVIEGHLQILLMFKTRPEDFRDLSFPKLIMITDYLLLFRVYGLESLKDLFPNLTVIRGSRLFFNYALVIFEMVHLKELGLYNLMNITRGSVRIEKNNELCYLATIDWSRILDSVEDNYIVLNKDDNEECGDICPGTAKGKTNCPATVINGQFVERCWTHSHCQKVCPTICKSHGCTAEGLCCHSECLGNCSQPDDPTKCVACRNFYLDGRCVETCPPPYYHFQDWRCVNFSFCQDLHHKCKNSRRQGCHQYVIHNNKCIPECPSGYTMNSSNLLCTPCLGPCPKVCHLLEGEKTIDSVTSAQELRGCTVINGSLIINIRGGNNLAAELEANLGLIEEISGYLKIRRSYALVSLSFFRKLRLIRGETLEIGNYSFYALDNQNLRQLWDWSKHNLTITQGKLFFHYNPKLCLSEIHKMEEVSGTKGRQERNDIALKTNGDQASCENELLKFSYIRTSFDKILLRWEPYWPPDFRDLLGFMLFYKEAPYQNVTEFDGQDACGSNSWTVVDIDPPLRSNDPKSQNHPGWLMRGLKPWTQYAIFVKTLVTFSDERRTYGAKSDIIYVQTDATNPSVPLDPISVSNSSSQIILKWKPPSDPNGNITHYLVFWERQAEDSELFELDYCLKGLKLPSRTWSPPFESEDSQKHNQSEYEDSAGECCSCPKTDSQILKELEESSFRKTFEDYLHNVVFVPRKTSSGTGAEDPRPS
Sequence of Insulin receptor (Homo sapiens) (P06213 763-1382 limits assumed): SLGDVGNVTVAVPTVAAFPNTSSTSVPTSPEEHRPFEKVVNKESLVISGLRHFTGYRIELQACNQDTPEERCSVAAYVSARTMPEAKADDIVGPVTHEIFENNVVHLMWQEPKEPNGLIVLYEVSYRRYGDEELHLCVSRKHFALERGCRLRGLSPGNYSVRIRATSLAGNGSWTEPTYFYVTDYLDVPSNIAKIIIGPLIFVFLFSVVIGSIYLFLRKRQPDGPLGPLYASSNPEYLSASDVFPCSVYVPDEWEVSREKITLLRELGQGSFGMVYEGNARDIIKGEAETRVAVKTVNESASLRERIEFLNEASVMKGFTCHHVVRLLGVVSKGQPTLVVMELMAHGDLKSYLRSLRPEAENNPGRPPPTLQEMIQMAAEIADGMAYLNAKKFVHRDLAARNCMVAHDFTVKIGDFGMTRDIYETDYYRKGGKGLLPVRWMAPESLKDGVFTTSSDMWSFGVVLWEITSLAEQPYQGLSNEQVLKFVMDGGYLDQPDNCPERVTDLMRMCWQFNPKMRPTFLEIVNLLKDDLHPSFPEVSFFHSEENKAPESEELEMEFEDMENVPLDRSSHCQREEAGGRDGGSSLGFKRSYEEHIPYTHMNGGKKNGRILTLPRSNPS

Sequence of Insulin-like growth factor 1 receptor (Homo sapiens) (P08069 31-736 limits assumed): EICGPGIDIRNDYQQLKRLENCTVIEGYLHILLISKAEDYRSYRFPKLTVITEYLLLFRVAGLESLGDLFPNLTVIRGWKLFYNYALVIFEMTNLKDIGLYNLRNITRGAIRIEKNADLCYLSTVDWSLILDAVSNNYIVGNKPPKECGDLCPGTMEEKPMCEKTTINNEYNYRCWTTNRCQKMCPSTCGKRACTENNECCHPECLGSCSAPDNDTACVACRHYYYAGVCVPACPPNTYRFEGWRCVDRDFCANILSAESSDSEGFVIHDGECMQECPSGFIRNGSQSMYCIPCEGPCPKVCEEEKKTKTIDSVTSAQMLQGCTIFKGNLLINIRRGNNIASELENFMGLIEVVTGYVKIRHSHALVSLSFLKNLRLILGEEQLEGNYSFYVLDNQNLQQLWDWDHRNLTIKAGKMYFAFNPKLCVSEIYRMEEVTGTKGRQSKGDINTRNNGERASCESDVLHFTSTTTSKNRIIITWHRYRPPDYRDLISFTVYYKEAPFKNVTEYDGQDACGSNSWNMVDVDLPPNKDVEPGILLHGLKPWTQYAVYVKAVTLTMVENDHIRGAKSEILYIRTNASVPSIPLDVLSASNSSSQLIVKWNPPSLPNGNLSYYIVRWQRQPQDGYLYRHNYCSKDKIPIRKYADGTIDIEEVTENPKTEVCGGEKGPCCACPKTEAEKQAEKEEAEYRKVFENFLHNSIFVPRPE
Sequence of Insulin-like growth factor 1 receptor (Homo sapiens) (P08069 741-1367 limits assumed): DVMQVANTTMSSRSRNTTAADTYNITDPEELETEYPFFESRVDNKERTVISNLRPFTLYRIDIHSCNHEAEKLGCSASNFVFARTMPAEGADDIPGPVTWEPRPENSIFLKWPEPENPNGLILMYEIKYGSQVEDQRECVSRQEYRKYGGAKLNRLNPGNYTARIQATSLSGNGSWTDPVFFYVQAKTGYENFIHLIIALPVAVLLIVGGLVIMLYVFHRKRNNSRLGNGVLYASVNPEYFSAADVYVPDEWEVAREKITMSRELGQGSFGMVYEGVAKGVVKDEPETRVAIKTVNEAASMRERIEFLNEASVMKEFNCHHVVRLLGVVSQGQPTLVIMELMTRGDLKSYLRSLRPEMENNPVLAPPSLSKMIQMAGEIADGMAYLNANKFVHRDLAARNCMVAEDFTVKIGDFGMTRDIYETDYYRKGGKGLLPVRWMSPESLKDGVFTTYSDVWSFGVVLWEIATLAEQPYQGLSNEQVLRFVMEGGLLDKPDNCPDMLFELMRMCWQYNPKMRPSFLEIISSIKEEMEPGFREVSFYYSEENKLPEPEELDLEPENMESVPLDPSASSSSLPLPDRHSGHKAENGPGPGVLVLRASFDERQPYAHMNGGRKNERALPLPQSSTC

Cc1ccc(S(=O)(=O)/C=C/C#N)cc1
residual activity [1]: 81%
residual activity [2]: 98%
residual activity [3]: 81%
residual activity [4]: 88%
residual activity [5]: 98%
residual activity [6]: 100%
residual activity [7]: 100%
residual activity [8]: 108%
residual activity [9]: 107%
residual activity [10]: 94%
